Bioassay records (PubChem BioAssay)
Sampled rows, rich in hits. Any-hit rate of the full collection: about 1.8%.
Sa ugtP lethal – kills S. aureus RN4220 lacking UgtP; S. aureus RN4220 ugtP deletion, OD600 growth, 16 h; growth inhibition, % (test concentration not listed); 330,000 tested, 0.54% active; AID 1259309; in the data active = growth inhibition above about 68%;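 note: plate controls were untreated wells for no effect and antibiotic for full effect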
DUSP3 inh – DUSP3 (human) phosphatase inhibition; recombinant VHR phosphatase, pNPP absorbance; 290,000 tested, 0.52% active; P51452; inhibition, % at 13.3 µM; in the data active = inhibition above about 50%
RN4220 kill – kills Staphylococcus aureus RN4220. S. aureus RN4220 growth, OD600, 16 h. inhibition, % (concentration not given with the values). 330,000 tested, 0.33% active; in the data active = inhibition above about 85%;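 note: plate controls were untreated cells for no effect and reference antibiotic for full effect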
PfHsp40 rescue – restores yeast growth despite PfHsp40 toxicity. S. cerevisiae expressing PfHsp40, growth rescue, ATP luminescence. 340,000 tested, 0.68% active. growth rescue, % at 12.5 µM; in the data active = growth rescue above about 28%, passing the limit was not always enough; inconclusive = no clear call, values can overlap the other calls;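 note: yeast W303a lacking pdr1 and pdr3 grown in galactose medium; growth measured after three days at 30 °C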
PrPC TRFRET – inhibitors of human cell surface prion protein PrPC | P04156 | TR-FRET read-out | inhibition, % at 13.8 µM | 370,000 tested, 0.43% active | AID 720596; in the data active = inhibition above about 24%; note: 0% = median of the test wells and 100% = reference compound wells
PrPC confirm – confirmation of inhibitors of cell surface human prion protein | shares compounds with PrPC TRFRET | cell surface PrPC level, TR-FRET | inhibition, % at 13.8 µM | 1,500 tested, 65% active | AID 743200; in the data active = inhibition above about 25%
LD9 tox – counter-screen for PrPc inhibitors: cytotoxicity in LD9 cells. 1,500 tested, 29% active. shares compounds with PrPC TRFRET. inhibition, % at 13.8 µM. luminescence viability; in the data active = inhibition above about 9.5%
* = called active by the depositor; ? = inconclusive; . = not tested or not shown; ! = a repeat was not active.

SMILES	Sa ugtP lethal	DUSP3 inh	RN4220 kill	PfHsp40 rescue	PrPC TRFRET	PrPC confirm	LD9 tox
Cc1ccc(S(=O)(=O)NN=Cc2cc3c(cc2Br)OCO3)cc1	7	.	2	.	.	.	.
Cc1cc(Br)c2nc3c(c(C(=O)O)c2c1)CCCCC3	7	22	4	-2	117*	132*	-4
Cc1cc(N2CCCC2=O)cc(C)c1S(=O)(=O)NCCOc1ccc(C(C)(C)C)cc1	-17	27	1	12	32*	29*	8
O=C(Nc1ccc2c(c1)OCO2)c1cc(C2CCCN(C(=O)CCc3ccccc3)C2)on1 (stereo not given)	.	.	.	.	38*	25*	-1
CC(=O)N/C(=N/c1nc(C)cc(C)n1)Nc1ccc(NC(C)=O)cc1	0	9	0	0	2	.	.
COc1ccc2ccccc2c1C=NNC(=O)c1cccc([N+](=O)[O-])c1	16	.	0	.	.	.	.
CC1=CC2OC3CC4OC(=O)C=CC=CC(=O)OCCC(C)C(O)C(=O)OCC2(CC1)C4(C)C31CO1 (stereo not given)	.	.	.	.	82*	94*	69*
Cc1ccc(C(=O)Nc2cccc(C(=O)NCc3ccccc3)c2)cc1	-6	8	5	4	37*	24	6
CCOc1cc(S(=O)(=O)n2cc(-c3ccc(F)cc3)c(N)n2)cc(OCC)c1OCC	-16	-4	-6	-1	29*	19	4
CC(C)C[C@H](NC(=O)c1[nH]cnc1C(=O)N[C@H](C)c1ccccc1)C(=O)OC(C)(C)C	.	21	.	9	27*	24	-2
S=c1nc(Cc2ccccc2)[nH]c2ccccc12	-3	34	-2	2	31*	26*	-4
COc1ccc(N2CCN(CC(=O)Nc3ncc(C)s3)CC2)cc1	5	16	3	-1	0	.	.
CC(C)C(=O)NC(c1cccc([N+](=O)[O-])c1)c1ccc2cccnc2c1O (stereo not given)	11	12	22	228*	29*	22	28*
Cc1nnc(SCC(=O)NN=Cc2ccc(-c3ccc(C)c(Cl)c3)o2)s1	-18	.	0	.	.	.	.
CCOc1ccc(NC(=O)C(NC(=O)c2ccccc2)C(C)CC)cc1 (stereo not given)	5	.	4	.	.	.	.
N#CCc1c(C#N)c(N)nc(N2CCN(S(=O)(=O)c3ccccc3F)CC2)c1C#N	2	21	0	-1	31*	11	16*
CCCCNc1c(-c2ccc(OC)c(SC3CCCCC3)c2)nc2ccc(C)cn12	-1	.	-1	0	38*!	50*	53*
CC(=O)c1nnn(-c2nc(N)nc(N(c3ccccc3)c3ccccc3)n2)c1C	9	16	0	0	25*	91*	-7
CCNC(=O)CN(c1ccc(Cl)cc1)S(=O)(=O)c1ccccc1	-8	6	2	0	-7	.	.
Cc1nonc1NC(=O)CSc1nc(CCC2CCCC2)nc2ccccc12	2	0	2	1	5	.	.
COC(=O)C1C2SC(C)(C)C(C(=O)OC)N2C(=O)N1Cc1nc2ccccc2s1 (stereo not given)	0	.	3	.	.	.	.
CCOc1ccc(/C(O)=C2\C(=O)C(=O)N(c3cc(C)on3)C2c2ccccc2OC)cc1 (stereo not given)	-5	4	0	0	35*	55*	0
CCOC(=O)N1CCN(C(=O)COc2ccc3ccccc3c2Br)CC1	-2	7	4	0	50*	79*	-2
O=C(NCc1ccc2c(c1)OCO2)c1cccc(C(=O)NCc2ccc3c(c2)OCO3)c1	10	5	3	-1	7	.	.
CC(=O)O[C@H]1C(=O)[C@@]2(C)C([C@H](OC(=O)c3ccccc3)[C@]3(O)C[C@H](OC(=O)[C@H](O)[C@@H](NC(=O)c4ccccc4)c4ccccc4)C(C)=C1C3(C)C)[C@]1(OC(C)=O)CO[C@@H]1C[C@H]2O (stereo not given in full)	6	5	0	1	19	.	.
SMILES	Sa ugtP lethal	DUSP3 inh	RN4220 kill	PfHsp40 rescue	PrPC TRFRET	PrPC confirm	LD9 tox
Nc1nnc(SCc2nc3scc(-c4ccccc4)c3c(=O)[nH]2)s1	7	26	4	-1	26*	53*	3
CN(C)c1ncnc2c1ccn2C1OC(CO)C(O)C1O (stereo not given)	.	.	.	1	2	.	.
Cc1cccc(C(=O)NC(=S)NCc2ccccc2)c1	25	.	-1	19	10	.	.
N#Cc1ccc(C23CC4(C2)C(CN(CC2CCCCC2)C4c2ccccc2)C3c2ccc(Cl)nc2)cc1 (stereo not given)	-15	.	2	.	.	.	.
CCn1c(=N)n(CC(=O)c2ccc(Br)s2)c2ccccc21	-8	8	0	-1	0	.	.
COC(=O)C1=C(c2ccc(-c3ccccc3)c(F)c2)CC2CCC1N2C(=O)NCc1cccc2ccccc12 (stereo not given)	-1	.	-2	.	.	.	.
CC(CC(=O)Nc1ccc(C)c(Cl)c1)=NNC(=O)c1ccccn1	-7	.	2	.	.	.	.
CCCC(=O)N1CCN(c2ccc(NC(=O)c3ccc([N+](=O)[O-])o3)cc2)CC1	5	23	34	0	33*	8	78*
CCN1/C(=C/C=C/C2=[N+](CC)c3ccccc3C2(C)C)C(C)(C)c2ccccc21	.	.	.	.	77*	96*	78*
COC(=O)c1ccc(Cl)cc1NC(=O)C=Cc1ccc(C)o1	-3	.	6	.	.	.	.
COc1cccc(C(=O)NC2C(=O)N3C(C(=O)O)=C(COC(C)=O)CSC23)c1 (stereo not given)	.	.	.	1	-4	.	.
O=C(COC(=O)CSc1cccc2cccc(Cl)c12)Nc1ncc(C(F)(F)F)cc1Cl	3	-22	7	0	31*	39*	1
N#Cc1cccc(NC(=O)c2cc(C3CCCCN3S(=O)(=O)c3ccccc3)on2)c1 (stereo not given)	.	.	.	.	26*	17	-2
COC(=O)C1=C(c2ccc(F)cc2OCc2ccccc2)CC2CCC1N2C(=O)NC1CCCCC1 (stereo not given)	-14	.	-7	.	.	.	.
COc1ccc(C(N)c2csc(Nc3ncccn3)n2)cc1 (stereo not given)	.	.	.	.	36*	18	-6
CCC(Sc1nc(-c2ccccc2)c(C#N)c(=O)[nH]1)C(=O)Nc1nnc(C)s1 (stereo not given)	4	-4	10	-1	28*	48*	-6
Cc1ccc2nc(NC(=O)c3ccccn3)sc2c1	3	52*	4	0	25*	61*	77*
O=S(=O)(Nc1cccc2cccnc12)c1ccc(S(=O)(=O)N2CCCC2)cc1	5	14	1	0	37*	10	24*
COC(=O)[C@]1(CC(C)C)NC(c2ccc(-c3ccccc3)cc2)C2C(=O)N(C)C(=O)C21 (stereo not given in full)	1	.	4	.	.	.	.
CNCC1Oc2ccc(NC(=O)Nc3ccc4c(c3)OCO4)cc2C(=O)N(C(C)CO)CC1C (stereo not given)	7	.	1	.	.	.	.
O=C(O)CCCc1ccc2ccc3cccc4ccc1c2c34	20	17	8	-1	5	.	.
CC(C)CC(N)c1csc(Nc2cnccn2)n1 (stereo not given)	.	.	.	.	31*	26*	-5
CC(C)(C)c1cc[n+](-c2[nH]c(=O)sc2C=NNC(=O)c2ccccc2[O-])cc1	0	.	-3	.	.	.	.
O=C(NNc1ccc(-c2csnn2)cc1)c1cc(Cl)cc(Cl)c1	4	10	-3	.	27*	32*	-2
